A selection: hits, their analogues and other compounds. The true share with any hit is near 19%.
DT40 TDP1 no CPT: qHTS for Inhibitors of human tyrosyl-DNA phosphodiesterase 1 (TDP1): qHTS in cells in absence of CPT; actives 15% (n = 420,000); DT40 Tdp1-/- hTDP1 cells, no CPT, ATP luminescence, 48 h; Potency, µM (highest dose often 46.2 µM), for the others: at the highest dose activity change, negative = growth inhibition, hits mostly inhibitors; further: nearly all actives have a fitted effect of over 55% in size
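Seeded 400 DT40-hTDP1 cells/well (vehicle DMSO, no 20 nM CPT); pinned compounds; ≥48 hr at 37 °C; CellTiter-Glo luminescence as viability measure.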
HT1080 IDH1KD tx: HT-1080 IDH1 knockdown cell toxicity (counter line); HT-1080 IDH1 knockdown viability, ATP luminescence, 48 h; Potency, µM (top dose mostly 46.1 µM), for the others: at the highest dose activity, negative = toxicity, hits mostly cytotoxic; actives 2% (n = 360,000);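 further: 0% = DMSO wells and -100% = cell-free medium wells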
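HT-1080-IDH1KD cells (IDH1 knocked down), 750/well in RPMI with 5% FBS, treated with compound 48 h at 37 degrees C. Viability by CellTiter-Glo luminescence, normalised to DMSO and no-cell wells; concentration-response curves classed.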
KB-3-1 tox: kills parental KB-3-1 adenocarcinoma cells | Potency, µM (titrated, usually from 46.1 µM), usual class: cytotoxic | actives 1.4% (n = 400,000) | KB-3-1 viability, CellTiter-Glo ATP luminescence, 72 h; further: nearly all actives have a fitted effect of over 60% in size
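Cells are dispensed, compounds pinned in, plates held at 37 °C for 72 h, then CellTiter-Glo is added and luminescence read after 10 minutes. Cell line: parental KB-3-1 in phenol-red-free DMEM, 10% FBS.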
KB-V1 cytotox: KB-V1 MDR subline cytotoxicity. KB-V1 MDR cells viability, CellTiter-Glo, 72 h. Potency, µM (highest dose often 46.1 µM), actives largely listed as cytotoxic. actives 3.4% (n = 400,000). AID 1347076; further: nearly all actives have a fitted effect of over 60% in size
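Drug-selected KB-V1 cells, grown in DMEM lacking phenol red with 10% FBS, receive compound titrations; after three days at 37 degrees C, surviving cell ATP is quantified by CellTiter-Glo luminescence and responses normalized and curve-fitted.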
HT1080-NT tox: kills 2HG-producing HT-1080-NT fibrosarcoma cells; Potency, µM (series often up to 46.1 µM), for the others: top-dose activity, negative = less viability, hits mostly cytotoxic; AID 686970; HT-1080-NT fibrosarcoma viability, CellTiter-Glo ATP luminescence, 48 h; actives 1.6% (n = 360,000);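 further: NT is the 2HG producing partner of a matched IDH1 knockdown line; 0% = DMSO-treated cells and -100% = media-only wells without cells; nearly all actives have a fitted effect of over 55% in size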
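Compounds were tested in concentration-response format on HT-1080-NT cells for 48 hours at 37 degrees C. Cell viability came from CellTiter-Glo luminescence; curves were classified by r2, response magnitude and activity.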
TDP1 cell CPT: DT40-hTDP1 cell growth loss with CPT | chicken DT40 Tdp1-/-;hTDP1 cells + 20 nM CPT, ATP luminescence, 48 h | Potency, µM (series often up to 46.2 µM), without a hit: at the highest dose activity change, negative = growth inhibition, actives largely listed as inhibitors | actives 12% (n = 420,000) | AID 686979; further: nearly all actives have a fitted effect of over 55% in size
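Cell growth measured by CellTiter-Glo luminescence after a minimum 48 h, 37 C compound exposure with 20 nM CPT in Tdp1-knockout DT40 cells stably expressing hTDP1, seeded 400/well; qHTS titration format.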
Numbers without * were called inactive; i = inactive; u = inconclusive; x = not tested or not shown; [ ] = dose if it differs, or a comment. The call rests on the fitted dose curve; in most records, active means well fitted curve in the direction sought with a large enough effect; inconclusive means small, poorly fitted or top-dose-only effect, or another doubt; inactive means no such curve, though single readings can be large; an effect the other way counts as inactive or inconclusive. Unless noted, on the % scale 0 is the no-effect control and ±100 the full control effect; potency means the concentration at half of the fitted maximal effect.

SMILES	DT40 TDP1 no CPT	HT1080 IDH1KD tx	KB-3-1 tox	KB-V1 cytotox	HT1080-NT tox	TDP1 cell CPT
O=c1c2cnn(-c3ccccc3)c2nc(-c2cccs2)n1-c1cccc(Cl)c1	9.2µM*	0%	u	10µM*	3%	15µM*
NC(Cc1ccc(Cl)cc1)c1csc(NC(=O)Nc2ccccc2-c2ccccc2)n1 (stereo unspecified)	12µM*	u	u	u	u	13µM*
CCOC(=O)[C@]12CCC=C1N(Cc1ccc3c(c1)OCO3)C(=O)[C@H](CC(=O)NCCCCc1ccccc1)C2	21µM*	u	u	u	u	u
Cn1c(-c2ccc3nc(N)sc3c2)nc2cc(N)ccc21	23µM*	0%	i	i	0%	u
COc1ccc(OC)c2[nH]c(=O)c(CCNC(=O)c3ccc(S(=O)(=O)N4CCCCC4)cc3)cc12	u	3%	i	8.2µM*	5%	u
CCCSc1ncc(Cl)c(C(=O)N(Cc2cccc(Cl)c2)C2CCS(=O)(=O)C2)n1 (stereo unspecified)	16µM*	x	x	x	x	23µM*
CCN1CCN(c2c(S(=O)(=O)c3ccccc3)cnc3ccc(Cl)cc23)CC1	u	x	i	u	x	-21%
CN(C)c1ccc(CN(C(=O)c2ccccc2Br)C2CCS(=O)(=O)C2)cc1 (stereo unspecified)	-4%	1%	i	i	0%	-25%
Cc1c(C#N)c2ccccc2n1C	-21%	7%	u	i	11%	-13%
C/C(=N\NC(=O)c1c(Cl)c(C)nn1C)c1cccc(NC(=O)COc2ccc(Cl)cc2)c1	16µM*	-1%	i	u	-15%	u
CCOc1ccccc1CNC(=O)C1CCN(S(=O)(=O)c2c(C)noc2/C=C/c2ccccc2F)CC1	u	x	x	x	x	-24%
CCOC(=O)c1c(S(=O)(=O)N2CCC(C(=O)Nc3ccc(C)cc3C)CC2)c(C)n(C)c1C	-17%	x	i	i	x	-11%
CC(C)(C)c1ccc(OCCCN2CCCC2)cc1	13µM*	-21%	i	i	-12%	u
COc1cc2c(cc1OC)C(=O)N1[C@H]3c4cc(Cl)ccc4OC[C@@H]3[C@H](c3ccccc3)[C@]1(C)C(=O)N2	18µM*	u	u	u	-11%	21µM*
Cc1cc(C)nc(Nc2nc3ccccc3o2)n1	u	-2%	i	u	2%	-3%
CCc1nccn1C(=O)c1cnn2c(C(F)F)cc(-c3ccc(C)cc3)nc12	15µM*	2%	u	u	2%	21µM*
Cc1cccc(N(CC(=O)Nc2ccccc2-c2ccccc2)S(=O)(=O)c2ccccc2)c1C	23µM*	1%	u	21µM*	-4%	u
COC(=O)c1cn(C(=O)c2ccc(C)cc2C)c2ccccc12	u	6.5µM*	u	i	u	u
Cc1cc(NC(=O)c2ccccc2F)ccc1-c1nc2ccccc2s1	u	x	i	i	x	u
COc1ccc(-c2nnc(SCC(=O)Nc3ccc(F)cc3)s2)cc1	-18%	x	i	i	x	5%
CC1CCCC(NC(=O)COC(=O)c2cc(=O)[nH]c3ccccc23)C1C (stereo unspecified)	17%	2%	i	i	1%	4%
COc1ccc(/C=N/Nc2cc(C)nc(-n3nc(C)cc3C)n2)cc1	4.6µM*	u	u	i	u	4.6µM*
Cc1ccc(Cl)cc1-n1ncc2c(NCc3ccc(F)cc3)ncnc21	u	x	i	i	x	u
CCCS(=O)(=O)Nc1ccc(N2CCCCC2)c(S(=O)(=O)Nc2ccccc2OC)c1	16µM*	1%	i	i	-3%	u
Cc1cccc(C)c1Nc1nnc(SCc2nc3ccccc3s2)s1	-26%	-2%	i	16µM*	-2%	-11%
SMILES	DT40 TDP1 no CPT	HT1080 IDH1KD tx	KB-3-1 tox	KB-V1 cytotox	HT1080-NT tox	TDP1 cell CPT
CCCCCOC(=O)C1[C@H]2C(=O)N(CCCOC)C[C@]23C=C[C@H]1O3 (stereo partly specified)	-3%	12%	i	i	11%	4%
CCOC(=O)c1sc2ccccc2c1S(=O)(=O)N1CCN(c2ccccc2)CC1	u	x	i	u	x	u
O=C(NC1CCCCC1)c1cc(-c2ccccc2O)on1	11%	-16%	i	i	-21%	5%
CCNc1ccccc1CP(=O)(c1ccccc1)c1ccccc1O (stereo unspecified)	2.6µM*	5%	i	i	-8%	u
Cc1cc(C)n2c(Nc3ccc4c(c3)OCCO4)c(CCc3ccccc3)nc2n1	5.8µM*	-29%	i	u	u	8.2µM*
O=C(CCc1c[nH]c2ccccc12)NC1CC1	-4%	16%	i	u	13%	15%
Clc1ccc(Cn2ncc3c(N4CCOCC4)ncnc32)cc1	23µM*	-9%	i	u	-2%	u
O=C(C1CCN(S(=O)(=O)c2cccc3nsnc23)CC1)N1CCc2ccccc21	u	-16%	i	u	-3%	u
Cc1cc(Cl)ccc1OCC(=O)N(Cc1sccc1C)C1CCS(=O)(=O)C1 (stereo unspecified)	18µM*	x	x	x	x	23µM*
O=S(=O)(c1ccc(Oc2ccc(Cl)cc2)c(S(=O)(=O)N2CCCCC2)c1)N1CCCCC1	15µM*	8%	i	3.3µM*	12%	u
CCOC(=O)c1ccc(NC(=S)N(CCN2CCCCCC2)Cc2cccs2)cc1	15µM*	4%	i	i	6%	u
CC(C)(C)NC(=O)Cn1c(SCC(N)=O)nc2ccccc21	u	4%	i	i	7%	26µM*
CC(C)(C)c1ccc(-n2ncc3c2CCCC3NC(=O)CCN2CCCC2=O)cc1 (stereo unspecified)	2.1µM*	18µM*	i	i	u	6.5µM*
COc1cc(Cl)c(C)cc1N1C(=O)[C@@H]2C[C@H]1CN2Cc1ccccn1	-17%	x	x	x	x	-3%

Screening data: PubChem BioAssay, National Center for Advancing Translational Sciences (NCATS)
